{"source": "PubChem BioAssay", "key": {"[1]": {"assay": "rescue of PC12 cells from polyQ htt toxicity – LDH release (AID 1610)", "conditions": "PC12 mutant huntingtin toxicity, final LDH at 4 uM, stronger effect = lower value"}, "[2]": {"assay": "chitosan synthesis blockers in C. neoformans – flow cytometry, Cibacron Brilliant Red staining (AID 1347148; call rule not given here;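 further: compound exposure lasted three days at 37 degrees C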)", "conditions": "Cryptococcus neoformans chitosan, stronger effect = lower value; at 10 µM unless noted"}, "[3]": {"assay": "growth inhibition, single agent or in combination, cell-based, chromothripsis tumors, cisplatin or BGB combos (AID 1671449);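 further: cells exposed for 96 hours; 0% = vehicle DMSO and 100% = killing by high DMSO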", "conditions": "LFS_MB_P medulloblastoma cells"}, "[4]": {"assay": "growth inhibition, single agent and combos, cell-based, chromothripsis tumors, cisplatin or BGB combos (AID 1671450);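 further: cells exposed to compound for four days; 0% = vehicle DMSO and 100% = cell killing by high DMSO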", "conditions": "HDN33 neuroblastoma cells, stronger effect = higher value"}, "[5]": {"assay": "growth inhibition, single agents and combos, LFS_MB_1R, cell-based, cisplatin or BGB combos, synergistic combos for chromothripsis tumors (AID 1671452);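 further: cells exposed for 96 hours before readout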", "conditions": "LFS_MB_1R medulloblastoma cells, stronger effect = higher value"}, "[6]": {"assay": "growth inhibition, single agents and combos, HTB85, cell-based, BGB or cisplatin IC20 combos, synergistic combos for chromothripsis tumors (AID 1671453);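 further: cells exposed for 96 hours before readout; 0% = vehicle DMSO and 100% = high DMSO killing control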", "conditions": "HTB85 osteosarcoma cells, drug combinations, stronger effect = higher value"}, "[7]": {"assay": "growth inhibition, single agents and combos, CRL2098, cell-based, BGB or cisplatin IC20 combos, synergistic combos for chromothripsis tumors (AID 1671454);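 further: cells exposed for 96 h before readout; 0% = vehicle DMSO and 100% = killing by high DMSO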", "conditions": "CRL2098 osteosarcoma cells, drug combinations, stronger effect = higher value"}, "[8]": {"assay": "growth inhibition, single agents and combos, HD-MB03, cell-based, BGB or cisplatin IC20 combos, synergistic combos for chromothripsis tumors (AID 1671455; in the data active means inhibition above about 83%;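 further: 0% = vehicle DMSO and 100% = high DMSO as cytotoxic control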)", "conditions": "HD-MB03 medulloblastoma cells, stronger effect = higher value"}, "[9]": {"assay": "growth inhibition, single agents and combos, UWB1.289, cell-based, BGB or cisplatin combos, synergistic combos for chromothripsis tumors (AID 1671456);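 further: cells exposed to compound for four days; 0% = vehicle DMSO and 100% = killing by high DMSO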", "conditions": "UWB1.289 ovarian carcinoma cells, stronger effect = higher value"}, "[10]": {"assay": "growth inhibition, single agents and combos, LFS_MB_2R, cell-based, cisplatin combos, synergistic combos for chromothripsis tumors (AID 1671457);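 further: cells exposed to compound for four days before readout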", "conditions": "LFS_MB_2R medulloblastoma cells, stronger effect = higher value"}, "[11]": {"assay": "growth inhibition, MDA-MB-436, cell-based, BGB or cisplatin combos, synergistic combos for chromothripsis tumors (AID 1671458; call rule not given here;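 further: cells exposed for 96 hours; 0% = vehicle DMSO and 100% = killing by high DMSO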)", "conditions": "MDA-MB-436 breast carcinoma growth inhibition, drug combinations, stronger effect = higher value"}, "[12]": {"assay": "UWB1.289_BRCA1 ovarian cancer growth, cell-based, BGB or cisplatin combinations (AID 1671459)", "conditions": "UWB1.289 BRCA1 ovarian carcinoma, drug combinations, stronger effect = higher value"}, "[13]": {"assay": "drug combination toxicity in non-malignant astrocytes – cell-based, BGB or cisplatin IC20 combos, cytotoxicity control for chromothriptic childhood tumor combination screen (AID 1671460);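 further: cells exposed to compounds for 96 hours before viability readout; 0% = vehicle and 100% = killing control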", "conditions": "Human astrocytes, viability inhibition, drug combinations, at 0.5 µM, stronger effect = higher value"}, "[14]": {"assay": "BT084 cell growth, single and combined drugs, ICGC_MB145, cisplatin and BGB IC40 combos (AID 1671461);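 further: cells exposed to drugs for 96 hours; 0% = vehicle DMSO and 100% = high DMSO full killing control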", "conditions": "BT084 medulloblastoma cells, drug combinations, stronger effect = higher value"}, "[15]": {"assay": "RCMB18 cell growth, single agent and combined, cisplatin and BGB IC40 combos (AID 1671462);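 further: cells exposed to compound for four days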", "conditions": "RCMB18 medulloblastoma cells, stronger effect = higher value"}, "[16]": {"assay": "CRL1545 cell growth, single agent and combined, cisplatin and BGB IC20 combos (AID 1671464);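 further: cells exposed to compound for 96 hours before readout; 0% = vehicle DMSO and 100% = high DMSO killing control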", "conditions": "CRL1545 osteosarcoma cells, stronger effect = higher value"}, "[17]": {"conditions": "measured here: combination with BGB IC40, at 0.05 µM"}, "[18]": {"conditions": "measured here: with BGB IC20 combination, at 0.5 µM"}, "[19]": {"conditions": "measured here: with cisplatin IC20 combination, at 0.5 µM"}, "[20]": {"conditions": "measured here: combination with cisplatin, at 0.5 µM"}, "[21]": {"conditions": "measured here: combination with cisplatin, at 5 µM"}}, "note": "“And” between values parts separate entries of the source, which are not always exact repeats. Equal values may be shown once. Inconclusive results are not listed. The source made the active and inactive calls. Unless noted, no stated cut-off is given here; in the data, active means inhibition above about 80%; inactive means the rest."}
{"molecule": "CC[n+]1c(-c2ccccc2)c2cc(N)ccc2c2ccc(N)cc21", "values": [{"measurement": "normalised LDH release", "setting": "[1]", "value": 0.673}]}
{"molecule": "C[C@@H]1O[C@@H](O[C@H]2C[C@@H](O)[C@]3(CO)[C@H]4[C@H](O)C[C@]5(C)[C@@H](C6=CC(=O)OC6)CC[C@]5(O)[C@@H]4CC[C@]3(O)C2)[C@H](O)[C@H](O)[C@H]1O", "values": [{"measurement": "fold fluorescence", "setting": "[2]", "value": "4.64 [at 85.5 µM] (inactive)"}]}
{"molecule": "N#Cc1nn(-c2c(Cl)cc(C(F)(F)F)cc2Cl)c(N)c1S(=O)C(F)(F)F", "note": "(stereo unspecified)", "values": [{"measurement": "fold fluorescence", "setting": "[2]", "value": "4.35 [at 114.4 µM] (inactive)"}]}
{"molecule": "O=P1(NCCCl)OCCCN1CCCl", "note": "(stereo unspecified)", "values": [{"measurement": "inhibition", "setting": "[3]; at 0.5 µM, stronger effect = higher value", "value": "-12.1% (inactive) and -23.4% (inactive)"}, {"measurement": "inhibition", "setting": "[3]; measured here: combination with BGB IC20, at 0.005 µM", "value": -22, "unit": "%"}, {"measurement": "inhibition", "setting": "[3]; measured here: combination with BGB IC40, at 0.005 µM", "value": "-15% and -23.6%"}, {"measurement": "inhibition", "setting": "[3]; [17]", "value": "-22.5% and -36.7%"}, {"measurement": "inhibition", "setting": "[3]; measured here: combination with cisplatin, at 0.5 µM, stronger effect = higher value", "value": "-34.3% and -30.8%"}, {"measurement": "inhibition", "setting": "[3]; measured here: combination with cisplatin, at 5 µM, stronger effect = higher value", "value": "-44% and -49.9%"}, {"measurement": "inhibition", "setting": "[4]; BGB combo, at 5 µM", "value": "-18.3% and -55.5%"}, {"measurement": "inhibition", "setting": "[4]; at 0.5 µM", "value": "2.74% (inactive) and -43.1% (inactive)"}, {"measurement": "inhibition", "setting": "[4]; cisplatin combo, at 5 µM", "value": "-14.3% and -32.8%"}, {"measurement": "inhibition", "setting": "[4]; [18]", "value": "36.5% and -51.2%"}, {"measurement": "inhibition", "setting": "[4]; [19]", "value": "-4.58% and -35.3%"}, {"measurement": "inhibition", "setting": "[4]; single agent, at 5 µM", "value": "-24.7% and -29.3%"}, {"measurement": "inhibition", "setting": "[5]; at 0.5 µM", "value": "-28.1% (inactive) and -35.8% (inactive)"}, {"measurement": "inhibition", "setting": "[5]; [17]", "value": "3.69% and -53.3%"}, {"measurement": "inhibition", "setting": "[5]; [20]", "value": "-0.682% and -78.4%"}, {"measurement": "inhibition", "setting": "[5]; [21]", "value": "-35.6% and -67.8%"}, {"measurement": "inhibition", "setting": "[6]; at 0.5 µM", "value": "-11.8% (inactive) and -20.1% (inactive)"}, {"measurement": "inhibition", "setting": "[6]; measured here: with BGB IC20, at 0.5 µM", "value": "-26.1% and -41.8%"}, {"measurement": "inhibition", "setting": "[6]; measured here: with BGB IC20, at 5 µM", "value": "-16.8% and -29.8%"}, {"measurement": "inhibition", "setting": "[6]; measured here: with cisplatin IC20, at 0.5 µM", "value": "9.75% and -12.8%"}, {"measurement": "inhibition", "setting": "[6]; measured here: with cisplatin IC20, at 5 µM", "value": "1.05% and -46.6%"}, {"measurement": "inhibition", "setting": "[6]; single agent, at 5 µM", "value": "-10.4% and -9.47%"}, {"measurement": "inhibition", "setting": "[7]; at 0.5 µM", "value": "-54.7% (inactive) and -66.2% (inactive)"}, {"measurement": "inhibition", "setting": "[7]; measured here: combination with BGB at IC20, at 0.5 µM", "value": "-36.5% and -70.3%"}, {"measurement": "inhibition", "setting": "[7]; measured here: combination with cisplatin at IC20, at 0.5 µM", "value": "-76.6% and -81.7%"}, {"measurement": "inhibition", "setting": "[8]; at 0.5 µM", "value": "-1.59% (inactive) and -13.1% (inactive)"}, {"measurement": "inhibition", "setting": "[8]; measured here: combo with BGB at IC20, at 0.5 µM", "value": "-0.444% and -33.2%"}, {"measurement": "inhibition", "setting": "[8]; measured here: combo with cisplatin at IC20, at 0.5 µM", "value": "-1.58% and -14.4%"}, {"measurement": "inhibition", "setting": "[9]; at 0.5 µM", "value": "-7.68% (inactive) and -24.2% (inactive)"}, {"measurement": "inhibition", "setting": "[9]; measured here: inhibition with BGB combination, at 0.05 µM", "value": "-37.9% and -17.6%"}, {"measurement": "inhibition", "setting": "[9]; measured here: inhibition with cisplatin combination, at 0.05 µM", "value": "-13.2% and -26.4%"}, {"measurement": "inhibition", "setting": "[10]; at 0.5 µM", "value": "-24.9% (inactive) and -21% (inactive)"}, {"measurement": "inhibition", "setting": "[10]; [20]", "value": "-18.4% and -33%"}, {"measurement": "inhibition", "setting": "[10]; [21]", "value": "-20.4% and -22.6%"}, {"measurement": "inhibition", "setting": "[11]; at 0.5 µM", "value": "-32.5% (inactive) and -17.3% (inactive)"}, {"measurement": "inhibition", "setting": "[11]; measured here: BGB combination, at 0.5 µM", "value": "-44.8% and -19%"}, {"measurement": "inhibition", "setting": "[11]; measured here: BGB combination, at 5 µM", "value": "-38% and -30.9%"}, {"measurement": "inhibition", "setting": "[11]; measured here: cisplatin combination, at 0.5 µM", "value": "-35.4% and -19.9%"}, {"measurement": "inhibition", "setting": "[11]; measured here: cisplatin combination, at 5 µM", "value": "-21.1% and -24.7%"}, {"measurement": "inhibition", "setting": "[12]; BGB combination, concentration series, at 5 µM", "value": "-15.7% and -7.29%"}, {"measurement": "inhibition", "setting": "[12]; at 0.5 µM", "value": "-18.2% (inactive) and -23.7% (inactive)"}, {"measurement": "inhibition", "setting": "[12]; cisplatin combination, concentration series, at 5 µM", "value": "-10.3% and -29.5%"}, {"measurement": "inhibition", "setting": "[13]", "value": "-8.49% (inactive) and 1.06% (inactive)"}, {"measurement": "inhibition", "setting": "[13]; measured here: combo with BGB IC20", "value": "-4.33% and 4.18%"}, {"measurement": "inhibition", "setting": "[13]; measured here: combo with cisplatin IC20", "value": "-7.61% and -5.83%"}, {"measurement": "inhibition", "setting": "[14]; at 0.5 µM", "value": "-13.2% (inactive) and -8.24% (inactive)"}, {"measurement": "inhibition", "setting": "[14]; cisplatin combination, at 0.5 µM", "value": "-6.37% and -25.6%"}, {"measurement": "inhibition", "setting": "[14]; cisplatin combination, at 5 µM", "value": "-50% and -9.28%"}, {"measurement": "inhibition", "setting": "[14]; measured here: BGB IC40 combination 0.05 uM, at 0.05 µM", "value": "1.93% and -27.2%"}, {"measurement": "inhibition", "setting": "[14]; single agent, at 5 µM", "value": "-32% and -16.6%"}, {"measurement": "inhibition", "setting": "[15]; at 0.5 µM", "value": "-14.3% (inactive) and -7.44% (inactive)"}, {"measurement": "inhibition", "setting": "[15]; cisplatin combo, at 5 µM", "value": "-2.4% and -9.06%"}, {"measurement": "inhibition", "setting": "[15]; measured here: BGB IC40 combination, at 0.05 µM", "value": "-18.8% and -23%"}, {"measurement": "inhibition", "setting": "[15]; [20]", "value": "-12.5% and 2.1%"}, {"measurement": "inhibition", "setting": "[15]; single agent, at 5 µM", "value": "-33% and -28.9%"}, {"measurement": "inhibition", "setting": "[16]; at 0.5 µM", "value": "-45.1% (inactive) and -50.6% (inactive)"}, {"measurement": "inhibition", "setting": "[16]; [18]", "value": "-3.77% and -48%"}, {"measurement": "inhibition", "setting": "[16]; [19]", "value": "-65.8% and -54.4%"}, {"measurement": "inhibition", "setting": "[16]; single agent, at 0.05 µM", "value": "-16.2% and -50%"}, {"measurement": "inhibition", "setting": "[16]; single agent, at 5 µM", "value": "2.18% and -61%"}]}
{"molecule": "Nc1ccncc1", "values": [{"measurement": "fold fluorescence", "setting": "[2]", "value": "3.69 [at 531.3 µM] (inactive)"}]}
{"molecule": "CC1(C)C(C=C(Cl)Cl)C1C(=O)OC(C#N)c1cccc(Oc2ccccc2)c1", "note": "(stereo unspecified)", "values": [{"measurement": "fold fluorescence", "setting": "[2]", "value": "4.81 [at 120.1 µM] (inactive)"}]}
{"molecule": "Oc1cccc2cccnc12", "values": [{"measurement": "normalised LDH release", "setting": "[1]", "value": 1}]}
